The record followed here is PubChem BioAssay.

Unmarked numbers belong to inactive results. Calls of active or inactive are those of the source.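 How the source made its calls, unless noted: active means compound raises insulin release from rat beta cells at 5 mM glucose, no numeric limit stated; inactive means the rest.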

Assay [1] can be described thus: stimulators of insulin release from INS-1E, primary screen, cell-based, 5 mM glucose, NPC library (AID 1117329). Particulars: rat INS-1E insulin secretion, at 10 µM, active compounds read high.
Assay [2] can be described thus: growth inhibition of GSK3B-pretreated HCT116 cells – cell-based, CellTiter-Glo, 0.2 to 20 µM (AID 1117336;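 active means compounds lowering colon cancer cell viability after pretreatment blocking the GSK3B kinase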). Particulars: HCT116 viability after GSK3B inhibitor, at 20 µM, active compounds read high.
Assay [3] in a line: inhibition of endothelial tube formation, primary screen, imaging, VEGF stimulated, CD31 staining, tube area, NPC library (AID 1117340;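 active means compound that reduces growth-factor-driven endothelial tube area in a mixed cell culture, no cutoff stated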). Particulars: VEGF-stimulated ADSC/ECFC co-culture, at 10 µM, active compounds read high.
A short description of assay [4]: GLP1 release stimulators, primary, NCI-H716, NPC library (AID 1117341;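 active means compound raises GLP1 secretion from the human gut endocrine cells, with no numeric limit stated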). Particulars: NCI-H716 cells, at 10 µM, active compounds read high.
A short description of assay [5]: HCT116 colon cancer cell growth inhibition, primary screen, CellTiter-Glo luminescence, NPC library (AID 1117342;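 active means compounds that lower survival of HCT116 colon cancer cells in the luminescence readout, no numeric limit stated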). Particulars: at 20 µM (top of the series). (Cellular ATP, detected with luciferase, serves as a proxy for viable cell number.)
A short description of assay [6]: reduced SW480 viability measured with CellTiter-Glo, NPC library, primary (AID 1117343;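 active means compounds that lower viability of the colon cancer cells in the luminescence readout, with no numeric limit stated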). Particulars: CellTiter-Glo luminescence; at 20 µM (top of the series).
Assay [7] is described as follows: NPC library primary testing for decreased DLD-1 cell viability via CellTiter-Glo (AID 1117346;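 active means compounds that lower survival of DLD-1 colon cancer cells in the luminescence readout, no cutoff given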). Particulars: DLD-1 viability, CellTiter-Glo luminescence; at 20 µM (top of the series).
Assay [8] concerns the target 6-phosphogluconate dehydrogenase, decarboxylating (Homo sapiens) (UniProt P52209). The assay is described as follows: inhibition of human phosphogluconate dehydrogenase – biochemical, recombinant enzyme, NADPH absorbance, primary screen (AID 1159550;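 active means at least 20% inhibition of 6-phosphogluconate dehydrogenase activity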). Particulars: recombinant 6PGD, NADPH absorbance 341 nm; at 10 µM; active compounds read high.

Sequence of 6-phosphogluconate dehydrogenase, decarboxylating (Homo sapiens) (P52209 whole entry, looked up): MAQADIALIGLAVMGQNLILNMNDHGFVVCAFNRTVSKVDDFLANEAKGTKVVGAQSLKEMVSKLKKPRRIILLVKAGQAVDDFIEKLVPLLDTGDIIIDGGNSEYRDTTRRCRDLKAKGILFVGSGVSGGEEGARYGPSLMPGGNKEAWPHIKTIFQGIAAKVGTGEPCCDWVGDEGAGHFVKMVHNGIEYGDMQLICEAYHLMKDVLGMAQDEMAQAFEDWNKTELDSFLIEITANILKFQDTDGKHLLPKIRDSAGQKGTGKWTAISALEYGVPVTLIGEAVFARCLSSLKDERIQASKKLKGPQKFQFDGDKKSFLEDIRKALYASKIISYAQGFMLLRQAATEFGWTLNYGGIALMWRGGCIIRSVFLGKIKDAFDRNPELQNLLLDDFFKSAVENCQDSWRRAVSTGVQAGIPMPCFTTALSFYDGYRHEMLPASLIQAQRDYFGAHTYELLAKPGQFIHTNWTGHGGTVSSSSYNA

On to `Oc1cccc(O)c1`, for which the insulin secretion stimulation in assay [1] was -1.9%. Further, in assay [2], the viability decrease is -0.8%. The tube area decrease in assay [3] is 21%. Further, the GLP1 secretion stimulation in assay [4] was -2.3%. Moreover, the inhibition of viability in assay [5] was 8%. For the same compound, the viability decrease (inhibition) in assay [6] was 78.9% (active); in assay [7], 2.6%. For the same compound, the inhibition in assay [8] is -5.12%.

`NS(=O)(=O)c1cc2c(cc1Cl)NC(CSCc1ccccc1)=NS2(=O)=O`: in assay [1], the insulin secretion stimulation was 0%. Further, the viability decrease in assay [2] is -14.2%. For the same compound, the tube area decrease in assay [3] is 5%. In addition, in assay [4], the GLP1 secretion stimulation was 0.4%. In addition, the inhibition of viability in assay [5] was -3.3%. In addition, the viability decrease (inhibition) in assay [6] was 0.9%; in assay [7], -17.1%. In addition, the inhibition in assay [8] was -3.14%.

Regarding `Cc1c(C(=O)O)c(O)cc2c1C(=O)c1c(O)c([C@@H]3O[C@H](CO)[C@@H](O)[C@H](O)[C@H]3O)c(O)c(O)c1C2=O`, the insulin secretion stimulation in assay [1] was 4.4%. Besides, the viability decrease in assay [2] is 46.7%. Besides, the tube area decrease in assay [3] was 24.4%. Moreover, in assay [4], the GLP1 secretion stimulation is -1.7%. Besides, the inhibition of viability in assay [5] is 35%. In addition, the results for the viability decrease (inhibition) in assay [6] and in assay [7] were 53.2% (active) and 34.5%, respectively. Also, the inhibition in assay [8] was -2.65%.

For `CC1CCC(NC(=O)N(CCCl)N=O)CC1` (stereo unspecified), the insulin secretion stimulation in assay [1] was 2%. Moreover, the viability decrease in assay [2] was -24.4%. In assay [3], the tube area decrease was 25.1%. Also, in assay [4], the GLP1 secretion stimulation is 1.7%. Also, the inhibition of viability in assay [5] is -2.27%. In addition, the viability decrease (inhibition) in assay [6] was 12.6%; in assay [7] it was -14.1%. The inhibition in assay [8] was 2.66%.

Consider `O=C(O)CCCCC1CCSS1` (stereo unspecified), for which the insulin secretion stimulation in assay [1] was -1.9%. Further, the viability decrease in assay [2] is 3.2%. Moreover, the tube area decrease in assay [3] was 10.9%. For the same compound, in assay [4], the GLP1 secretion stimulation was 0.5%. In assay [5], the inhibition of viability is 14.7%. The figures for the viability decrease (inhibition) in assay [6] and in assay [7] were 29.9% and -0.7%, respectively. Further, the inhibition in assay [8] was 14.8%.

For `CC[N+](C)(C)Cc1ccccc1Br`, the insulin secretion stimulation in assay [1] was 2.5%. Further, the viability decrease in assay [2] was -18.7%. For the same compound, the tube area decrease in assay [3] is 10%. In assay [4], the GLP1 secretion stimulation was -3%. Moreover, the inhibition of viability in assay [5] is 27.2%. Moreover, the viability decrease (inhibition) in assay [6] is -1.6% (active); in assay [7], 10.8%. Moreover, the inhibition in assay [8] was -1.68%.

For the compound `CCCCCC(C)N` (stereo unspecified), the insulin secretion stimulation in assay [1] was 3.3%. In addition, in assay [2], the viability decrease was 11.8%. Besides, in assay [3], the tube area decrease was 4.3%. Besides, the GLP1 secretion stimulation in assay [4] is 0%. The inhibition of viability in assay [5] was -3.73%. The viability decrease (inhibition) was -37.6% in assay [6] and 1.5% in assay [7]. In addition, the inhibition in assay [8] was -7.17%.

On to `CCN(CC)C(=O)c1cccc(C)c1`, for which the insulin secretion stimulation in assay [1] is 5%. The viability decrease in assay [2] is 3.4%. Moreover, the tube area decrease in assay [3] is -44.2%. Besides, the GLP1 secretion stimulation in assay [4] is 2.9%. For the same compound, the inhibition of viability in assay [5] was -3.2%. Besides, the viability decrease (inhibition) in assay [6] is -14.3%; in assay [7], 12.4%. Moreover, the inhibition in assay [8] is 9.21%.

Take `Cc1cc(C(C)(C)C)c(O)c(C)c1CC1=NCCN1`: the insulin secretion stimulation in assay [1] was 2.1%. In assay [2], the viability decrease is 5.6%. Further, the tube area decrease in assay [3] was -3.7%. Also, the GLP1 secretion stimulation in assay [4] was 4.3%. The inhibition of viability in assay [5] is 20.6%. For the same compound, the viability decrease (inhibition) is -4.2% in assay [6] and -0.8% in assay [7]. Besides, the inhibition in assay [8] is 6.36%.

In the case of `COc1ccccc1OCC(O)CO` (stereo unspecified), in assay [1], the insulin secretion stimulation is -0.3%. For the same compound, in assay [2], the viability decrease was -2.1%. In addition, the tube area decrease in assay [3] was -23.8%. The GLP1 secretion stimulation in assay [4] is 1.3%. In addition, the inhibition of viability in assay [5] is -1.2%. The viability decrease (inhibition) in assay [6] is 17.6%; in assay [7], -4.85%. Besides, the inhibition in assay [8] was 12.6%.

With `Nc1c(Br)cc(Br)cc1CNC1CCC(O)CC1` (stereo unspecified), in assay [1], the insulin secretion stimulation is 4.7%. Moreover, the viability decrease in assay [2] was 33.6%. For the same compound, in assay [3], the tube area decrease is 20.4%. Also, the GLP1 secretion stimulation in assay [4] was -1.7%. Besides, in assay [5], the inhibition of viability is 34.3%. Besides, the viability decrease (inhibition) in assay [6] is 11.2%; in assay [7], 14%. Further, in assay [8], the inhibition was -12.9%.

On to `CCN(CC)CCNC(=O)c1cc(Br)c(N)cc1OC`, for which the insulin secretion stimulation in assay [1] was -0.6%. The viability decrease in assay [2] is -24.9%. Also, the tube area decrease in assay [3] was 15.9%. Further, the GLP1 secretion stimulation in assay [4] was 0.5%. In assay [5], the inhibition of viability was -0.17%. In addition, the viability decrease (inhibition) was -9.9% in assay [6] and -34.1% in assay [7]. Besides, the inhibition in assay [8] is 12.4%.

What is called inhibition is the drop in the measured response relative to a control, in per cent.
